One may read the inhibition as the relative decrease from the control value, in per cent.

For experiment [1], the target named is Calcium/calmodulin-dependent protein kinase type II subunit alpha (Homo sapiens) (UniProt Q9UQM7). To be noted: at 1 µM.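 Note: reported value is a mean percent inhibition of CAMK2A.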
Experiment [2] deals with Calcium/calmodulin-dependent protein kinase type II subunit delta (Homo sapiens) (UniProt Q13557). To be noted: at 0.1 µM.
Experiment [3] has the same target. The settings on record: at 1 µM.
Experiment [4] deals with T1, Calcium/calmodulin-dependent protein kinase type IV (Homo sapiens) (UniProt Q16566).
T1 sequence (whole entry): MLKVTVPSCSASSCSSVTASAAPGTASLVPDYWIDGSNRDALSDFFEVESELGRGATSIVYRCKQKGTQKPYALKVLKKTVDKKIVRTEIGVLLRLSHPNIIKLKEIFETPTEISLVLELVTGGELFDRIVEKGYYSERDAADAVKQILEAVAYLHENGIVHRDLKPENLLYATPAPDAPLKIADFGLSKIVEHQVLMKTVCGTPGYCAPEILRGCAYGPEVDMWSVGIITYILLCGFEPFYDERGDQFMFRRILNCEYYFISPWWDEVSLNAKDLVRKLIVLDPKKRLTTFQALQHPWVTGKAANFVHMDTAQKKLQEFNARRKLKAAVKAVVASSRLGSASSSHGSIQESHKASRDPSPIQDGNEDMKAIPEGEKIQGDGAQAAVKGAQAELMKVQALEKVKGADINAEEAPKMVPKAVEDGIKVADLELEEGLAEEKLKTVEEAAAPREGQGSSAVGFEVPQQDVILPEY
To be noted: at 0.1 µM.

Experiment [5] concerns the target T1, Calcium/calmodulin-dependent protein kinase type IV (Homo sapiens). To be noted: at 1 µM.
For experiment [6], the target named is T2, Serine/threonine-protein kinase Chk1 (Homo sapiens) (UniProt O14757).
T2 sequence (whole entry): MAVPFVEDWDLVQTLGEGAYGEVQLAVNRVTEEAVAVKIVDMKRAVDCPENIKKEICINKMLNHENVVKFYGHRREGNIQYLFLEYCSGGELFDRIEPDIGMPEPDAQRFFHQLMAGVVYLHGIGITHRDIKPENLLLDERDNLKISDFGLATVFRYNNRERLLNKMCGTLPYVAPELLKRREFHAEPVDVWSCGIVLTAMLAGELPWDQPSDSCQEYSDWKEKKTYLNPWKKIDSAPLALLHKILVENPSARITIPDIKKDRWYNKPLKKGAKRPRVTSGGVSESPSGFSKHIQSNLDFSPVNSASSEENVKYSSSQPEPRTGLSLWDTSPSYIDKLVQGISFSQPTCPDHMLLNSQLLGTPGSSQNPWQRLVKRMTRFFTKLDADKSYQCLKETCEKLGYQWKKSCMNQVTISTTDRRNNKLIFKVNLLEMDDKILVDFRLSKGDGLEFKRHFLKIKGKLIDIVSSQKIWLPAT
To be noted: at 0.1 µM.

Experiment [7] addresses T2, Serine/threonine-protein kinase Chk1 (Homo sapiens). To be noted: at 1 µM.
Experiment [8] deals with Serine/threonine-protein kinase Chk2 (Homo sapiens) (UniProt O96017). To be noted: at 0.1 µM.
For experiment [9] the target is unchanged. The settings on record: at 1 µM.
In experiment [10] the target is Death-associated protein kinase 1 (Homo sapiens) (UniProt P53355). To be noted: at 0.1 µM.
The target is the same in experiment [11]. The settings on record: at 1 µM.
Experiment [12] concerns the target T3, Serine/threonine-protein kinase DCLK2 (Homo sapiens) (UniProt Q8N568).
T3 sequence (whole entry): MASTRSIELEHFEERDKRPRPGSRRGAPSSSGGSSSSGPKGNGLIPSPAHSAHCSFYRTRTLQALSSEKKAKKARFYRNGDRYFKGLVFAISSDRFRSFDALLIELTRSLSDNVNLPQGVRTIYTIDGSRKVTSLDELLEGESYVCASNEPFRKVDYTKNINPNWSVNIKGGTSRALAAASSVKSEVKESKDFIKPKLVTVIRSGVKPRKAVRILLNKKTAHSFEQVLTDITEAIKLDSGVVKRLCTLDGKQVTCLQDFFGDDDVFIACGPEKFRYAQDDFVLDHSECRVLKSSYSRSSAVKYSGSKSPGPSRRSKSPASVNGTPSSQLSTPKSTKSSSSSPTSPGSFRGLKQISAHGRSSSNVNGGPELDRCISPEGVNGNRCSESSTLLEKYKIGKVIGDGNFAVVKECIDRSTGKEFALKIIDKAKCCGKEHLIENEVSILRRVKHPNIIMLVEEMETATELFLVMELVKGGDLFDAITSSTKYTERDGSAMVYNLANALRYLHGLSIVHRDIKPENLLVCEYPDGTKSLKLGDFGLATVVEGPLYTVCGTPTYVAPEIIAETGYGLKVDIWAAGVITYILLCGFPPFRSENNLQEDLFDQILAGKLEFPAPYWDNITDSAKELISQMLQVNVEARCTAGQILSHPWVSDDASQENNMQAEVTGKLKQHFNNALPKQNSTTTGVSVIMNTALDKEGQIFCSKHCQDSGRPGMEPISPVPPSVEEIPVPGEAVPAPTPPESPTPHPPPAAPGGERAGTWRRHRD
The settings on record: at 0.1 µM.

For experiment [13], the target named is T3, Serine/threonine-protein kinase DCLK2 (Homo sapiens). To be noted: at 1 µM.
In experiment [14] the target is MAP kinase-activated protein kinase 2 (Homo sapiens) (UniProt P49137). To be noted: at 0.1 µM.
The target is the same in experiment [15]. To be noted: at 1 µM.
For experiment [16], the target named is MAP kinase-activated protein kinase 3 (Homo sapiens) (UniProt Q16644). The settings on record: at 0.1 µM.
For experiment [17] the target is unchanged. The settings on record: at 1 µM.
For experiment [18], the target named is Serine/threonine-protein kinase MARK1 (Homo sapiens) (UniProt Q9P0L2). The settings on record: at 0.1 µM.
The target is the same in experiment [19]. To be noted: at 1 µM.
For experiment [20], the target named is MAP/microtubule affinity-regulating kinase 3 (Homo sapiens) (UniProt P27448). To be noted: at 0.1 µM.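 Note: mean percent inhibition of MARK3 kinase activity, measured within the GSK PKIS screening panel.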
MAP/microtubule affinity-regulating kinase 3 (Homo sapiens), sequence (P27448 whole entry, looked up): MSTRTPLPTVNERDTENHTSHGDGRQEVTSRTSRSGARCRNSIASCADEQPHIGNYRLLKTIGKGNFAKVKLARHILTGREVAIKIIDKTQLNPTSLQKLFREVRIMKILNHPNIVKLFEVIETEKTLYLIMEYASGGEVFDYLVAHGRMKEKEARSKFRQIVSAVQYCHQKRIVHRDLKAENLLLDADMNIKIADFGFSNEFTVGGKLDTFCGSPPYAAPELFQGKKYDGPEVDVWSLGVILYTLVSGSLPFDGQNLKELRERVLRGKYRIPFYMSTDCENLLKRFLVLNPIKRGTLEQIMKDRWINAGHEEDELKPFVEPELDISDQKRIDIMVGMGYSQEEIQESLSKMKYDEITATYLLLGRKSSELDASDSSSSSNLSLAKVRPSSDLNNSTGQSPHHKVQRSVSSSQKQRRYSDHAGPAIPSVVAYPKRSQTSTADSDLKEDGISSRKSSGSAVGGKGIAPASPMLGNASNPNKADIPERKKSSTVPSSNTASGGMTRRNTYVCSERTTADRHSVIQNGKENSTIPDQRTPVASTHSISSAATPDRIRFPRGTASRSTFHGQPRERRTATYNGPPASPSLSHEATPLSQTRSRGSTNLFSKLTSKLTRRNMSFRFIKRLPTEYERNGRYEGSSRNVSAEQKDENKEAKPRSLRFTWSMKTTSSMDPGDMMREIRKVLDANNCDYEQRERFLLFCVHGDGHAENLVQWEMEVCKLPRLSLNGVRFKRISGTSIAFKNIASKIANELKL

Serine/threonine-protein kinase Chk2 (Homo sapiens), sequence (O96017 whole entry): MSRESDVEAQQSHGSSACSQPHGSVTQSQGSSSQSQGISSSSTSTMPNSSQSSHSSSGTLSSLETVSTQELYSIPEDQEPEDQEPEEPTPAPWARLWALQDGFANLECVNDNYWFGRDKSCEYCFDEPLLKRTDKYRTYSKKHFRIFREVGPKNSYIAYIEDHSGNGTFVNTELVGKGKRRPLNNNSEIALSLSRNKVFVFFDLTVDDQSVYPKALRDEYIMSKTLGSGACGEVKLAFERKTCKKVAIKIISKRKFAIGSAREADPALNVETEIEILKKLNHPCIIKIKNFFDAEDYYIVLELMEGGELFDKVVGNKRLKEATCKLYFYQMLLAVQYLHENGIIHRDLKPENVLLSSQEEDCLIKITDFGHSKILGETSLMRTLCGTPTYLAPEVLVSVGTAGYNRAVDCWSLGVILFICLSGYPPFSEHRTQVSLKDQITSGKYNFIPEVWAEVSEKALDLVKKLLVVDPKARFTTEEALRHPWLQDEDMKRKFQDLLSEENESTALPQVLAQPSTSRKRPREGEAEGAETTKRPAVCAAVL
MAP kinase-activated protein kinase 3 (Homo sapiens), sequence (Q16644 whole entry, looked up): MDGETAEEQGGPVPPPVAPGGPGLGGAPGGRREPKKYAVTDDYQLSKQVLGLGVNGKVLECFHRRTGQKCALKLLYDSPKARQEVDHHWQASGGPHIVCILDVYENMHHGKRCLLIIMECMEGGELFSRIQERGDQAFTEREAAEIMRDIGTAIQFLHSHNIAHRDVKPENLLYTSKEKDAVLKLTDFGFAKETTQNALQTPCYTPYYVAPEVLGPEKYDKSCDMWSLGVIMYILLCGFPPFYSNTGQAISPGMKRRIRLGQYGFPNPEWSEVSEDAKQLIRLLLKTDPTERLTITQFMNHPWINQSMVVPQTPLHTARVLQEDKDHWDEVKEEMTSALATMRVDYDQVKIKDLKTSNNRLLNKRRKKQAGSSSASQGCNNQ
MAP kinase-activated protein kinase 2 (Homo sapiens), sequence (P49137 whole entry, looked up): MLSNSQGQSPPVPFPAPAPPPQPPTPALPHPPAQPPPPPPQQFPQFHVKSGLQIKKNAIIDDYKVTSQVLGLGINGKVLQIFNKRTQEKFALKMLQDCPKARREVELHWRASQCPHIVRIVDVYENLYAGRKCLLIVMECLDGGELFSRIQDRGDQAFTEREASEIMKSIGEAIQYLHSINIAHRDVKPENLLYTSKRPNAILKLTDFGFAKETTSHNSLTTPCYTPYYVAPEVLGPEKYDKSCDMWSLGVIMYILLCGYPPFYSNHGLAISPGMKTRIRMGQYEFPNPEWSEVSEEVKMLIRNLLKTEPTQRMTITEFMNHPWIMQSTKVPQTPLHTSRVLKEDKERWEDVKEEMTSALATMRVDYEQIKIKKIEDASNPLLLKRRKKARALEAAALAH
Serine/threonine-protein kinase MARK1 (Homo sapiens), sequence (Q9P0L2 whole entry, looked up): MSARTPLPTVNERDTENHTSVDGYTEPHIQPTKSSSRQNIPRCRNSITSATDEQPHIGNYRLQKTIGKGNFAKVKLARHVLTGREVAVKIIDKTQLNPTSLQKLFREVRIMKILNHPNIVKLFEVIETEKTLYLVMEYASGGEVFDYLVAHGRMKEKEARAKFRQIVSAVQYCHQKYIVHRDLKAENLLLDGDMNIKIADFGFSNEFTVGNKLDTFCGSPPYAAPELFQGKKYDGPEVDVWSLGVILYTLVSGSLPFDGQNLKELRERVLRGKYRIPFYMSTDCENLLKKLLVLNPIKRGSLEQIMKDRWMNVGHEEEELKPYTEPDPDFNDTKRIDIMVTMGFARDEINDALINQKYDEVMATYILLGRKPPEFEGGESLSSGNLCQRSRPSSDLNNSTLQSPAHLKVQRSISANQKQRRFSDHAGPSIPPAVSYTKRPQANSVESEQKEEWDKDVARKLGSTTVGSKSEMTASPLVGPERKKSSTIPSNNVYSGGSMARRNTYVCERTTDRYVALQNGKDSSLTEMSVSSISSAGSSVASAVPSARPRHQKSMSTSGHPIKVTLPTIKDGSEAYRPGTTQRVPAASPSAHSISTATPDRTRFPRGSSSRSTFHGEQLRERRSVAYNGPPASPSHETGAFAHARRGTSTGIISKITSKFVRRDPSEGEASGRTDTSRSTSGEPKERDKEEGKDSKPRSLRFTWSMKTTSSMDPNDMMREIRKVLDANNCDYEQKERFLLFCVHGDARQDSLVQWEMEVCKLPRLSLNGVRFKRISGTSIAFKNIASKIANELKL
Death-associated protein kinase 1 (Homo sapiens), sequence (P53355 whole entry, looked up): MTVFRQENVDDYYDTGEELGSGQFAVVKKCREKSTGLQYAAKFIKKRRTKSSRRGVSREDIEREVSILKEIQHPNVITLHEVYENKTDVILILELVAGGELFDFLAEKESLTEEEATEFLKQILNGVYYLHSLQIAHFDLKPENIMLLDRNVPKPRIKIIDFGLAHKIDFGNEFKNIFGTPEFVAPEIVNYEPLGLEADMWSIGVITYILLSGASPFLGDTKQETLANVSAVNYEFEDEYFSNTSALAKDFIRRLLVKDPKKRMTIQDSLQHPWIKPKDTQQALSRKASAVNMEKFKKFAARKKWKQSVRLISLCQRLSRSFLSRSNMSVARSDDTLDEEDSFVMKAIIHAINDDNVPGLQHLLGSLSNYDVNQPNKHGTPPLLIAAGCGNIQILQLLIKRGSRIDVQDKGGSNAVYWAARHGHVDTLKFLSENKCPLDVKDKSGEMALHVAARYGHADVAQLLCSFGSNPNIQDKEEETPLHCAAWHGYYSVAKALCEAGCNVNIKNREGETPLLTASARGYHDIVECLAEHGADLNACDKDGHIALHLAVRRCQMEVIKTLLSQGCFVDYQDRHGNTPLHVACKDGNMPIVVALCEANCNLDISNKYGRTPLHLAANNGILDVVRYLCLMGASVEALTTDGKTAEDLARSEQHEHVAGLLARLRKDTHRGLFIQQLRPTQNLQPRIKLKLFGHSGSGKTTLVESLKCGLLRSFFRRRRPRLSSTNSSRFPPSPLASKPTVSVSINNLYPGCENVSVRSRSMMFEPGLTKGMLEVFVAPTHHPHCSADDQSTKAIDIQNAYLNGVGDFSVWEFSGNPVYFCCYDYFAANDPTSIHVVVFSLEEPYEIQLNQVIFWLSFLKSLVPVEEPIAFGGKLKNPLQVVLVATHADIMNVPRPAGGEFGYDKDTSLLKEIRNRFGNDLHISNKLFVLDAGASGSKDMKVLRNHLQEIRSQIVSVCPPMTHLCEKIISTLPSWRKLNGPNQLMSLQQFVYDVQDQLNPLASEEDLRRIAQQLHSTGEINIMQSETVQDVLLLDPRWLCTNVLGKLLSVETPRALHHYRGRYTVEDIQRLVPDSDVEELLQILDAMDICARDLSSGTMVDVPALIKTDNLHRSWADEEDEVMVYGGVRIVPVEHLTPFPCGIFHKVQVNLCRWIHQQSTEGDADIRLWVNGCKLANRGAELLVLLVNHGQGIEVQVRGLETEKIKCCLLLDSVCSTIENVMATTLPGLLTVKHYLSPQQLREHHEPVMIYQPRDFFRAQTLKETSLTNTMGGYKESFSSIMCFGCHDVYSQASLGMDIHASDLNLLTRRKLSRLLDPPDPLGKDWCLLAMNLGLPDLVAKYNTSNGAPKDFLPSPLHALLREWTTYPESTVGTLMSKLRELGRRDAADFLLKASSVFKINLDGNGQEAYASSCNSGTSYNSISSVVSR
Calcium/calmodulin-dependent protein kinase type II subunit alpha (Homo sapiens), sequence (Q9UQM7 whole entry): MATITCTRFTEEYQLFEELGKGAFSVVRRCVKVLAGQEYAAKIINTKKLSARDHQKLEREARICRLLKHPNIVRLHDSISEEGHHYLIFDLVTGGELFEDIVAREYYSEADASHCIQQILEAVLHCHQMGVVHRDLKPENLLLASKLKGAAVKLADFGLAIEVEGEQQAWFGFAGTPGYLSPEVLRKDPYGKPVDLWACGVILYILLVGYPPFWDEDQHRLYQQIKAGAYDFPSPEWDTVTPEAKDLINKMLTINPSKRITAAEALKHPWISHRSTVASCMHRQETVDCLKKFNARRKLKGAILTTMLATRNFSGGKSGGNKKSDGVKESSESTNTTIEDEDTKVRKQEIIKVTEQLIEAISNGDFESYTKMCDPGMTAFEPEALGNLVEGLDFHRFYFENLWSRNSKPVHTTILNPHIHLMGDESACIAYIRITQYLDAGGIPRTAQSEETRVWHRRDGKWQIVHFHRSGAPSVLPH

With `FC(F)(F)c1ccc(-c2nn3ncccc3c2-c2ccnc(Nc3ccc4c(c3)OCCO4)n2)cc1`, the inhibition in experiment [1] was -2.19%; in experiment [2], -3.32%; in experiment [3], -2.99%; in experiment [4], -4.88%; in experiment [5], -4.43%; in experiment [6], 0.08%. Further, the inhibition in experiment [7] stood at 1.68%; in [8] it was 3.99%; in experiment [9] it was 5.26%; in experiment [10], 1.54%; in [11], 1.79%; in experiment [12] it was 5.13%. Besides, the inhibition in experiment [13] is 2.77%; in experiment [14], 3.11%; in experiment [15], 3.56%; in [16], 10.3%; in [17], 30.6%; in experiment [18], 4.61%. The inhibition was found to be 6.64% in experiment [19] and 5.66% in [20].
As to `c1ccc(Nc2ncc(-c3ccccc3)o2)cc1`, the inhibition in experiment [1] was 3.27%; in experiment [2], 3.06%; in experiment [3], 6.25%; in experiment [4], 1.79%; in experiment [5] it was 3.97%; in experiment [6], 6.09%. The inhibition in [7] was 8.99%; in [8], 0.95%; in [9], 2.54%; in experiment [10], 6.27%; in experiment [11], 5.31%; in [12] it was 0.92%. The inhibition amounted to 3.72% in [13]; 1.35% in experiment [14]; 2.04% in [15]; 4.43% in experiment [16]; 5.91% in [17]; 1.31% in [18]. For the same compound, the inhibition in experiment [19] came out at 4.58%; in [20] it was 1.16%.
As to `CN(C)CCCn1c(-c2nonc2N)nc2cnccc21`, the inhibition in experiment [1] is 3.18%; in experiment [2], 3.33%; in [3] it was 4.12%; in [4], -0.84%; in [5], 15.5%; in [6] it was 5.63%. In addition, the inhibition in experiment [7] stood at 4.94%; in [8], 2.39%; in experiment [9], 3.79%; in [10], 4.9%; in [11], 5.9%; in experiment [12] it was 0.05%. For the same compound, the inhibition was 2.05% in experiment [13]; 2.54% in experiment [14]; 1.94% in experiment [15]; 4.24% in [16]; 4.17% in [17]; 3.64% in experiment [18]. The inhibition is 6.1% in experiment [19] and 4.25% in [20].
Turning to `O=C(Nc1ccc(Oc2ccc3[nH]c(NC(=O)c4ccco4)nc3c2)cc1)Nc1cc(C(F)(F)F)ccc1F`, the inhibition was 2.09% in [1]; 1.58% in experiment [2]; 4.15% in experiment [3]; 2.98% in experiment [4]; 4.62% in [5]; -0.34% in experiment [6]. Further, the inhibition in [7] was -0.68%; in experiment [8], 0.12%; in experiment [9], 4.39%; in experiment [10], -1.4%; in experiment [11], -1.29%; in [12], -4.07%. Moreover, the inhibition in experiment [13] is -5.38%; in [14], -0.82%; in experiment [15], -1.43%; in [16] it was 2.85%; in experiment [17], 16.3%; in experiment [18] it was -1.16%. In addition, the inhibition in [19] is 0.35%; in experiment [20], -0.52%.
Consider `C[C@@H](Oc1cc(-n2cnc3ccc(OCC4CCN(C)CC4)cc32)sc1C(N)=O)c1ccccc1C(F)(F)F`, for which the inhibition in experiment [1] is 14.2%; in [2] it was 6.59%; in [3], 49.9%; in experiment [4], -0.36%; in experiment [5], 1.74%; in experiment [6], -1.68%. Moreover, the inhibition in experiment [7] was 0.33%; in [8] it was -2%; in experiment [9], -1.44%; in [10] it was -1.34%; in [11], 3.7%; in [12], -1.44%. In addition, the inhibition in experiment [13] was 0.02%; in [14], -1.73%; in experiment [15], -1.24%; in [16], -0.96%; in experiment [17], -1.6%; in experiment [18], 8.37%. For the same compound, the inhibition in [19] is 50.7%; in experiment [20], 6.29%.
For `[O-][S+]1CCN(Cc2ccc(-c3ccc4ncnc(Nc5ccc(OCc6ccccc6)c(Cl)c5)c4c3)o2)CC1`, the inhibition in experiment [1] is -1.1%; in experiment [2], 0.81%; in [3], 1.03%; in experiment [4], -1.57%; in [5], -1.23%; in experiment [6], 3.06%. The inhibition in experiment [7] was -0.08%; in experiment [8], 1.32%; in experiment [9], 2.85%; in experiment [10], 1.85%; in experiment [11] it was 0.97%; in [12], 0.43%. Besides, the inhibition in [13] was 1.8%; in experiment [14] it was 1%; in experiment [15], 0.44%; in experiment [16], 6.01%; in experiment [17] it was 8.71%; in experiment [18], 1.37%. The inhibition in experiment [19] was 2.21%; in experiment [20] it was -0.92%.
Regarding `Cc1ccc(Nc2ccnc(Nc3cccc(C(N)=O)c3)n2)cc1O`, the inhibition in experiment [1] is 3.19%; in experiment [2], 2.94%; in experiment [3] it was 5.54%; in [4] it was -0.64%; in experiment [5] it was -0.14%; in experiment [6] it was 1%. Also, the inhibition was 2.08% in experiment [7]; 2.56% in experiment [8]; 12.8% in experiment [9]; 1.62% in experiment [10]; 0.43% in [11]; -4.04% in [12]. The inhibition in experiment [13] is 0.3%; in [14], 1.02%; in experiment [15] it was 0.74%; in experiment [16], 3.05%; in [17], 7.65%; in experiment [18], 2.3%. The inhibition in [19] was determined as 6.45%; in [20], 4.15%.

These data come from ChEMBL document CHEMBL1961873, “Compounds: GSK PKIS; Assays: Nanosyn kinase panel” (2012).
